Screens deposited in PubChem by several laboratories.
Hits are enriched below; roughly 4% of the tested compounds scored in any of these assays.
Mtb FBA inh = Mtb fructose-bisphosphate aldolase inhibition; P9WQA3; purified M. tuberculosis FBA, fluorescence read-out; inhibition, % at 1 µM; hit rate 2.3% among 360,000; AID 588726; in the data active = inhibition above about 27%
GDH-TPI counter = GDH-TPI coupled enzyme inhibition counter-screen; GDH-TPI coupled enzyme counterscreen, NADH absorbance; hit rate 1.2% among 360,000; inhibition, % at 4.8 µM; AID 588335; in the data active = inhibition above about 30%
Rv3671c inh = inhibits the M. tuberculosis serine protease Rv3671c; P9WHR9; inhibition, % at 5.96 µM; hit rate 0.048% among 320,000; in the data active = inhibition above about 38%;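 also: extracellular domain of Rv3671c used as enzyme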
Target sequence (P9WHR9 whole entry, looked up, the tested form may be a part): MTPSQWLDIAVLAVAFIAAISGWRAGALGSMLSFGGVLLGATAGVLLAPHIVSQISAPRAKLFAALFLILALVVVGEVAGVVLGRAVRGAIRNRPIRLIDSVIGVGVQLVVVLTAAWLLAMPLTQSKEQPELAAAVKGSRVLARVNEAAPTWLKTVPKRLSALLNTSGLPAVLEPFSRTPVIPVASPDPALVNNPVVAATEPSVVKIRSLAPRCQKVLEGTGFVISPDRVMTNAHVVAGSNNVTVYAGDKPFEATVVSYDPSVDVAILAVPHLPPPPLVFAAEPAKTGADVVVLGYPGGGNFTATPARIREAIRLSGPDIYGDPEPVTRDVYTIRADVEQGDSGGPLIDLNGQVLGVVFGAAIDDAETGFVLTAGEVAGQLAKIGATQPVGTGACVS
Mtb bLac sens = beta-lactam sensitization of Mtb H37Rv; M. tuberculosis H37Rv growth with meropenem, percent inhibition; inhibition, % at 25 µM; hit rate 0.27% among 330,000; AID 434955; call rule not given here;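 also: growth measured after seven days incubation then overnight dye step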
RecA splice inh = Mtb RecA intein splicing inhibition; cell-free RecA intein splicing, fluorescence; P9WHJ3; inhibition, % (no concentration beside the values); hit rate 0.75% among 290,000; in the data active = inhibition above about 30%; inconclusive = no clear call, values can overlap the other calls
Mtb UGM inh = inhibitors of M. tuberculosis UDP-galactopyranose mutase; P9WIQ1; purified UGM, fluorescence polarization probe displacement; inhibition, % at 10 µM; hit rate 0.06% among 320,000; in the data active = inhibition above about 10%, passing the limit was not always enough; inconclusive = no clear call, values can overlap the other calls
Hits are given with their value; – = inactive; ? = inconclusive; · = not tested or not shown; + = active, no number.

SMILES	Mtb FBA inh	GDH-TPI counter	Rv3671c inh	Mtb bLac sens	RecA splice inh	Mtb UGM inh
COc1cccc(C(CCc2cc(OC)c(OC)c(OC)c2)NC(C)=O)c1 (stereo unspecified)	–	–	·	·	·	·
Cc1nc(C(=O)NCCO)cc2c1[nH]c1ccccc12	–	–	·	–	–	–
COc1ccc(-c2nc(C#N)c(N3CCC(C)CC3)o2)cc1	115	–	–	–	–	–
O=C(O)c1cccc(Cn2c(Cl)c(/C=N/NC(=O)c3ccccc3O)sc2=O)c1	–	54	–	–	–	–
O=C(NCCc1ccccc1Cl)C1CCC(=O)N(CC2CCCCC2)C1 (stereo unspecified)	–	–	–	–	–	–
C#Cc1ccc(C(=O)Nc2cc(C(N)=O)ccc2N2CCOCC2)cc1	–	32	–	?	–	–
C=C(C)Cn1c2ccc(NC(=O)CCc3cccc(Cl)c3)cc2c(=O)n1C	+	–	·	·	·	·
Oc1cccc2ccc(/C=C/c3cccs3)nc12	–	31	–	–	–	–
Cc1ccc(C)c(S(=O)(=O)N2CCN(C(=O)[C@H](C)N3C(=O)C4CC=CCC4C3=O)CC2)c1 (stereo partly specified)	–	–	–	–	·	–
CC(=O)Oc1cc(C(=O)OCC(=O)NC23CC4CC(CC(C4)C2)C3)cc(OC(C)=O)c1OC(C)=O	–	–	·	·	·	·
CC1CCCN(CCCNC(=O)c2cc3c(s2)-c2ccccc2OC3)C1 (stereo unspecified)	·	–	–	–	–	–
COc1ccc(/C=N/Nc2nc(C(=O)O)cs2)cc1	–	34.3	–	–	–	–
O=C(O)c1cccc(N/N=C/c2cccc3ccccc23)c1	–	–	–	–	–	–
Nc1ccc(O)c(C(=O)O)c1	·	·	–	–	–	–
CN(Cc1ccccc1)c1nc(N)c([N+](=O)[O-])c(NCc2ccccc2)n1	–	31	–	–	–	–
Cc1cc[n+](-c2[nH]c(=O)sc2/C=N/N=C(\[O-])c2ccncc2)cc1C	–	35	–	–	–	–
O=S(=O)(Nc1nc2ccccc2nc1NCC1CCCO1)c1ccccc1 (stereo unspecified)	–	41	–	–	–	–
CCCn1c(/C=C/c2ccccc2)nc2ccccc21	52.5	38.1	–	–	–	–
CCCCNC(=O)C1(C)CCCCN1C(=O)c1c(Cl)cccc1Cl (stereo unspecified)	–	–	·	·	·	·
CC1CCCCC1NC(=O)NC(=O)COC(=O)c1nccnc1N (stereo unspecified)	118	–	–	–	·	–
O=C1NC(c2ccc(-c3ccccc3[N+](=O)[O-])o2)C(C(=O)c2ccccc2)C(O)(C(F)(F)F)N1 (stereo unspecified)	–	–	–	–	–	–
Cc1noc(/C=C/N(C)C)c1S(=O)(=O)N1CCCC(C(=O)NCc2ccc(Cl)cc2)C1 (stereo unspecified)	–	56	–	–	·	–
COc1ccc(-c2ccc(/C=N/N3C(=O)C4C5C=CC(C6CC56)C4C3=O)o2)c([N+](=O)[O-])c1 (stereo unspecified)	–	–	–	–	–	·
O=C(NCCN1CCOCC1)c1c(O)nc2ccccn2c1=O	–	–	–	–	–	–
O=C1NCCC/C1=N\Nc1ccc(Br)cc1	–	37	–	–	–	–
SMILES	Mtb FBA inh	GDH-TPI counter	Rv3671c inh	Mtb bLac sens	RecA splice inh	Mtb UGM inh
O=C(c1ccc(N2CCN(C(=O)c3ccc(F)c(F)c3)CC2)cc1)c1cccc(F)c1	–	32.0	–	–	–	–
CCOc1cc(C)cc2oc(=O)c3c(c12)CCCC3	–	–	–	–	–	–
Nc1cc(-c2ccc(Br)cc2)nc2cc(-c3ccccc3)nn12	–	–	–	–	–	–
Cc1cccn2c(=O)c3cc(C(=O)NCc4cccnc4)c(=N)n(CC4CCCO4)c3nc12 (stereo unspecified)	+	–	–	–	–	–
CCc1ccc(C(O)c2ncc(-c3ccccc3OC)[nH]2)cc1 (stereo unspecified)	–	–	·	·	·	·
COC(=O)Cc1c(C)c2ccc(OCC(=O)NC3CCS(=O)(=O)C3)cc2oc1=O (stereo unspecified)	140	–	–	–	–	–
O=C1NC(=S)N/C1=C\c1ccccc1OCc1ccc(C(=O)O)cc1	–	41.8	–	–	–	–
O=C(Nc1cc(Cl)cc(Cl)c1)c1coc(=O)c(Br)c1	136.5	32.4	–	–	–	–
c1ccc(Sc2ncnc3ccccc23)cc1	–	–	–	–	40	–
Cc1cc(NC(=O)CN2C(=O)NC(C)(c3ccc(Cl)cc3)C2=O)no1 (stereo unspecified)	–	–	–	–	–	–
CC(C)CNc1ncnc2c1ncn2[C@H]1CN(Cc2ccc(-c3ccccc3)cc2)C[C@@H](CO)O1	–	–	·	·	·	·
COc1nc2ccccc2nc1N1CC1	29	·	·	·	·	·
Cc1ccc(C(=O)Nc2nc(-c3ccccn3)cs2)s1	–	–	–	–	·	–
O=c1[nH]c2cc3c(cc2cc1CN(CCO)S(=O)(=O)c1ccccc1)OCCO3	–	37	–	–	–	–
Cc1cccc2c1-c1sc(C(=O)NCCCN3CCC(C)CC3)cc1CO2	+	–	–	–	–	–
O=C(Nc1nc2c(s1)CCCC2=O)c1cnccn1	–	32.0	–	–	–	–
O=C(O)CCCCCN1C(=O)/C(=C/c2cn(-c3ccccc3)nc2-c2cccs2)SC1=S	–	–	·	·	·	·
COc1ccc2c(c1)c(=O)oc1cc(OCC(=O)N3CCCC(C)C3)ccc12 (stereo unspecified)	116	–	–	–	–	–
O=C(Nc1nc2cc3c(cc2s1)OCO3)C1=COCCO1	–	42	–	–	–	–
CCOC(=O)c1sc(NS(=O)(=O)c2ccccc2)nc1C	–	–	–	–	–	–
O=C(O)Cn1ccc2cc(S(=O)(=O)N3CCCCC3)ccc21	–	–	·	·	·	·
Cc1csc(NC(=O)CSc2nc3[nH]c(=O)cc(O)c3s2)n1	–	32	·	·	·	·
CC(=O)Nc1nc2cc3c(cc2s1)OCO3	–	–	–	–	–	–
CC(C#N)(NC(=O)CN1CCN(S(=O)(=O)c2ccccc2C#N)CC1)C1CC1 (stereo unspecified)	–	–	–	–	·	–
COc1ccc2cc3cc(C(=O)NCc4cccs4)oc3nc2c1	+	31	–	–	–	–
SMILES	Mtb FBA inh	GDH-TPI counter	Rv3671c inh	Mtb bLac sens	RecA splice inh	Mtb UGM inh
OCc1ccc(-c2cccc3nccn23)cc1	+	–	·	·	·	·
CCOc1cc(/C=N/NC(=O)C(N)=O)cc(Br)c1O	–	–	–	–	–	–
COC(=O)c1ccc(C2NC(=S)N(c3ccccc3)C(C)=C2C(=O)Nc2ccccc2OC)cc1 (stereo unspecified)	+	–	–	–	–	–
COc1ccc(CCNC(=O)c2coc3ccccc3c2=O)cc1OC	–	–	–	–	–	–
CCc1nc2ccc(C(=O)NC(C)(C)C)cn2c1N(CC)Cc1cccc(Br)c1	–	–	·	·	·	·
CCc1ccc[n+](-c2[nH]c(=O)sc2/C=N/N=C(\[O-])c2cccnc2)c1	–	39	–	–	–	–
COc1cc(C)ccc1OCc1cc(C(=O)NCCN2CCOCC2)no1	–	–	–	?	–	–
COc1ccc(NC(=O)NS(=O)(=O)c2ccc(C)cc2)cn1	–	–	·	–	–	67.4
CC(=O)C(Cc1ccccc1)NC(=O)COC(=O)c1cccc(C)c1[N+](=O)[O-] (stereo unspecified)	–	–	–	–	·	–
CC1(C)Cc2c(cnn2-c2ccccc2)C(=O)/C1=N\NC(=O)c1ccccc1N	–	–	–	–	–	–
c1ccc(-c2ccc(-c3cn4c(n3)CCC4)cc2)cc1	157.6	–	–	·	–	–
